A selection: hits, their analogues and other compounds. The true share with any hit is near 11%.
IMPase Li inh: qHTS Assay for Identifying the Cell-Membrane Permeable IMPase Inhibitors: Potentiation with Lithium | AID 1457, 2008 | actives 0.35% (n = 210,000) | Potency, µM (doses to about 59.4 µM), inactives show at the top dose activity, negative = IMPase inhibition, hits mostly inhibitors | CHO-M1 cells, IP1 TR-FRET (IP-One), carbachol + lithium;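 further: IP1 builds up when IMPase is blocked and the TR-FRET signal falls; potency means the concentration at half of the fitted maximal effect; plate controls were basal vehicle for no effect and high inhibitor control for full effect; nearly all actives have a fitted effect of over 50% in size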
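CHO-M1, 2000 cells/well, 16–30 h culture; cpd + low Li+, 30 min 37C; lysis with d2-IP1/Eu-anti-IP1 Ab, 10 min RT; TR-FRET 665/620 ratio and 620 channel; AC50 via Hill.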
PNC inhibitor: High Content Assay for Compounds that inhibit the Assembly of the Perinucleolar Compartment; PC3M PTB-GFP, PNC prevalence imaging, 16 h; hits give low values; activity change (PNC), negative = inhibition, % at 10 µM; actives 3.1% (n = 140,000); AID 2417, 2010;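 active means readout at or below -70, meaning at least 70% loss of cells showing the perinucleolar compartment, a nuclear body marking cancer cells; inconclusive means readout between -30 and a set limit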;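 further: plate controls were DMSO wells for no effect and camptothecin positive control wells for full effect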
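Compounds are pinned in duplicate onto adhered PC3M cells stably expressing GFP-tagged PTB and incubated 16 h at 37 C. Cells are then fixed, nuclei stained with Hoechst, and PNC-positive cells counted.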
IMPase cell inh: qHTS Assay for Identifying the Cell-Membrane Permeable IMPase Inhibitors | 120,000 tested, under 10 active | Inositol monophosphatase 1 (Rattus norvegicus), P97697 | inhibition (IP1 accumulation), % at 46.1 µM | CHO-M1 cells, IP1 accumulation, HTRF TR-FRET ratio; active means well fitted curve in the direction sought with a large enough effect in the signal ratio, not every such curve was filed as active; inconclusive means small, poorly fitted or top-dose-only effect, or a change in a side signal; inactive means no such curve, though single readings can be large or run the other way; the % refers to the signal ratio;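 further: cells stimulated with carbachol in lithium chloride buffer; plate controls were DMSO basal wells for no effect and reference inhibitor wells for full effect; higher means more IMPase inhibition seen as more IP1 and lower FRET ratio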
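Cellular IMPase inhibition is scored as a rise in cytosolic IP1, detected by competitive TR-FRET between d2-labelled IP1 and a europium anti-IP1 antibody. M1-expressing CHO cells were stimulated with carbachol for 30 min at 37C, with lithium (50 mM LiCl) present in the buffer.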
NPSR antagonist: qHTS Assay for Antagonists of the Neuropeptide S Receptor: cAMP Signal Transduction; Q6W5P4; CHO-NPSR cells, cAMP TR-FRET, antagonist mode; Potency, µM (top dose mostly 38.3 µM), for the others: at the highest dose activity change, negative = inhibition, most hits filed as inhibitors; actives 1% (n = 220,000); AID 1461, 2008; further: potency means the concentration at half of the fitted maximal effect; nearly all actives have a fitted effect of over 50% in size
Target sequence (Q6W5P4 whole entry, looked up): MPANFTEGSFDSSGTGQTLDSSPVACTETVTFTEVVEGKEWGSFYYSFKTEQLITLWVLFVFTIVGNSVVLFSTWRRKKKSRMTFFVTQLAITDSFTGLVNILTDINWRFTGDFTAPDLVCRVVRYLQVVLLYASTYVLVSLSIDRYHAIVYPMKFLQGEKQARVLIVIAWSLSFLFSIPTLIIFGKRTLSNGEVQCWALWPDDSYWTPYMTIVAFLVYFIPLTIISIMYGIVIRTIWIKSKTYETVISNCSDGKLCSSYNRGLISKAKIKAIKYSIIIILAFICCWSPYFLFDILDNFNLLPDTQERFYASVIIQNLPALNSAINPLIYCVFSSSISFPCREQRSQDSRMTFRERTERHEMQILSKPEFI
HPGD inh: qHTS Assay for Inhibitors of HPGD (15-Hydroxyprostaglandin Dehydrogenase); 15-hydroxyprostaglandin dehydrogenase [NAD(+)] (Homo sapiens), P15428; AID 894, 2007; purified HPGD, NADH fluorescence kinetic, PGE2 substrate; Potency, µM, for the others: top-dose activity change, negative = inhibition, actives largely listed as inhibitors; actives 4.3% (n = 150,000); active means well fitted inhibition curve with a large enough effect, not every such curve was filed as active; inconclusive means small, poorly fitted or top-dose-only effect, or another doubt; inactive means no such curve, though single readings can be large or run the other way; further: potency means the concentration at half of the fitted maximal effect
Target sequence (P15428 whole entry, looked up): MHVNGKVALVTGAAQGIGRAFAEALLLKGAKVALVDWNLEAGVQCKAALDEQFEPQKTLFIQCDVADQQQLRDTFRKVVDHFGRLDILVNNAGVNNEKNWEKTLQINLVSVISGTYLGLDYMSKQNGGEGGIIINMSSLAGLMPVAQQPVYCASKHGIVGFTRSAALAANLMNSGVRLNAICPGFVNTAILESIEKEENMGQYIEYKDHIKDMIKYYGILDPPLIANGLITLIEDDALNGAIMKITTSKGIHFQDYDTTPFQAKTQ
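NADH formation kinetics: reaction with 30 uM PGE2 and 1 mM NAD+ (final), 20 nM enzyme, Tris-HCl pH 8 with Tween 20, after 15 min compound preincubation at room temperature. Fluorescence change, last versus first of five reads.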
ALDH1A1 inh: qHTS Assay for Inhibitors of Aldehyde Dehydrogenase 1 (ALDH1A1). Purified ALDH1A1, NADH fluorescence, propionaldehyde substrate. Aldehyde dehydrogenase 1A1 (Homo sapiens), P00352. actives 7.3% (n = 220,000). AID 1030, 2008. Potency, µM (doses to about 75.3 µM), without a hit: at the highest dose activity, negative = inhibition, most hits filed as inhibitors; active means well fitted inhibition curve with a large enough effect, not every such curve was filed as active; inconclusive means small, poorly fitted or top-dose-only effect, or another doubt; inactive means no such curve, though single readings can be large or run the other way;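 further: potency means the concentration at half of the fitted maximal effect; plate controls were no enzyme wells and a reference inhibitor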
* = called active by the depositor; ? = inconclusive; . = no result shown; ! = not confirmed by another sample; [ ] = another dose, or the depositor's remark. Unless noted, the call rests on the fitted dose curve; in most records, active means well fitted curve in the direction sought with a large enough effect; inconclusive means small, poorly fitted or top-dose-only effect, or another doubt; inactive means no such curve, though single readings can be large; an effect the other way counts as inactive or inconclusive. Unless noted, on the % scale 0 is the no-effect control and ±100 the full control effect.

SMILES | IMPase Li inh | PNC inhibitor | IMPase cell inh | NPSR antagonist | HPGD inh | ALDH1A1 inh
CCCN(CCC)c1nc(C)cc(C(C#N)c2nc3ccccc3o2)n1 (configuration not stated) | 35%[38.3 µM] | ? | 4[1.84 µM] | -11%[46.1 µM] | ? | 16%
Cc1ccc(-n2c(CSc3nc(C)cc(C)n3)nnc2SCC(=O)N2CCCC2)cc1 | -8%[38.3 µM] | -100* | -2 | -25%[46.1 µM] | 3% | ?
COc1ccccc1-c1nnc(NC(=O)C(C)C)s1 | -1%[38.3 µM] | -3 | 4 | -20%[46.1 µM] | -19% | ?
O=C(Nc1ccc2c(c1)Cc1ccccc1-2)c1ccncc1 | -1% | 4 | . | 15% | -19% | 5%
CCCCCn1c(SC(C)C(C)=O)nc2c1c(=O)[nH]c(=O)n2C (configuration not stated) | -2%[38.3 µM] | 9 | -1 | -4%[46.1 µM] | -8% | ?
CC(C)(C)NS(=O)(=O)c1ccc(CCC(=O)Nc2ccc3c(c2)OCCO3)cc1 | 2% | -15 | -5 | 0% | -6% | 4µM*
O=C(c1ccc(C(=O)N2CCCCCC2)cc1)N1CCCCCC1 | 0% | 63 | -6 | 13% | 7.9µM* | 18µM*
O=C(CSc1nccc(=O)[nH]1)NCc1ccco1 | . | . | . | -12% | . | -2%
Cc1c(-c2ccc(Br)cc2)nc2ccccn12 | . | -20 | -4 | -29%[46.1 µM] | . | -14%
CSc1ccccc1NC(=O)CN(C)CC(=O)Nc1cc(C)ccc1C | 12% | 14 | -6 | -2% | -7% | -17%
CCOc1cc(/C=N/NC(=O)CSc2nncn2C)ccc1OCc1ccccc1 | -4% | -96* | . | -4% | -18% | -6%
COc1ccc(CCN2C(=O)C3C4C=CC(C5CC45)C3C2=O)cc1OC (configuration not stated) | 26% | . | . | 1% | . | 4µM*
CCCCC(=O)O[C@@]1(C(=O)CO)C(C)CC2C3CCC4=CC(=O)C=C[C@@]4(C)[C@]3(F)C(O)C[C@]21C (some centres not stated) | -10% | . | . | . | -10% | -2%
CCOC(=O)c1cccc(NC(=O)CCS(=O)(=O)c2cccs2)c1 | -11%[38.3 µM] | 44 | 2 | -4%[46.1 µM] | -9% | 20µM*
Cc1ccccc1C(=O)N/N=C/c1ccsc1C | 14% | 69 | . | -7% | -16% | -11%
O=C(NC(=S)Nc1nc2ccccc2s1)c1cccs1 | 9% | -100* | . | -59% | -18% | 3.5µM*
Nc1c(C(=O)N2CCCCC2)sc(=S)n1-c1ccccc1 | 23%[38.3 µM] | ? | -6 | -17%[46.1 µM] | 3.2µM* | 1.4µM*
O=C(N/N=C/c1ccc(OCC(=O)N2CCCCC2)cc1)c1ccccc1O | 4% | -9 | 10 | -21%[46.1 µM] | 22µM* | -6%
Cc1cc(C(=O)NCc2ccco2)cs1 | 13%[38.3 µM] | ? | -13 | 2%[46.1 µM] | 16µM* | ?
Cc1ccc(-c2ccc(SCC(=O)N3CCCc4ccccc43)nn2)cc1 | 11% | 38 | -1 | -37% | -11% | ?
COc1ccc2nc(Nc3nc(CSc4nnnn4-c4ccccc4)cc(=O)[nH]3)nc(C)c2c1 | 23%[38.3 µM] | 21 | -5 | -16%[46.1 µM] | -7% | ?
O=C(Nc1nc(N2C(=O)c3ccccc3C2=O)n(-c2ccccc2)n1)c1ccc(F)cc1 | -15%[38.3 µM] | 17 | 12 | -1%[46.1 µM] | -7% | 20µM*
O=C(CNC(=O)c1ccncc1)N/N=C/c1cccc([N+](=O)[O-])c1 | -6% | . | . | 14% | . | 6%
N#C/C(C(=O)N1CCOCC1)=c1\s/c(=C/c2ccncc2)c(=O)n1-c1ccccc1 | -4%[38.3 µM] | 26 | 2 | 2%[46.1 µM] | -15% | -19%
CC(C)(C)NC(=O)c1ccc2c(c1)N(CC(=O)N1CCN(c3ccccc3F)CC1)C(=O)C(C)(C)O2 | -1%[38.3 µM] | 24 | -8 | ? | -6% | 14µM*
SMILES | IMPase Li inh | PNC inhibitor | IMPase cell inh | NPSR antagonist | HPGD inh | ALDH1A1 inh
CC1=C(C(=O)OC(C)C)C(c2cccs2)NC(=S)N1 (configuration not stated) | -1% | ? | -16 | 7% | -9% | 3.2µM*
Cn1c(=O)c2c(ncn2Cc2ccccc2)n(C)c1=O | 1% | 10 | 5 | -1%[46.1 µM] | -4% | 3%
CC1(c2ccccc2)NC(=S)N2C1NC(=S)N2c1ccccc1 (configuration not stated) | 12%[38.3 µM] | ? | -4 | 3%[46.1 µM] | -2% | 32µM*
CN1C(=O)CC(N2CCN(CCN=CC3=C(O)CC(C)(C)CC3=O)CC2)C1=O (configuration not stated) | 1%[38.3 µM] | ? | -6 | 4%[46.1 µM] | -8% | -11%
CSc1nc(C)c2c(c1C#N)CCCC2 | 12%[38.3 µM] | ? | -4 | -8%[46.1 µM] | -20% | 25µM*
O=C(CCc1nnc(CCCCc2ccccc2)o1)NCCn1cccn1 | 7% | . | . | 8% | . | -6%
O=C(CCCCCNC(=S)Nc1ccc(Cl)cc1)C[N+](=O)[O-] | -4% | . | . | -2% | . | 10µM*
Cc1cc(-c2n[nH]c(=S)n2/N=C/C(Cl)=C/c2ccccc2)n[nH]1 | 9% | 0 | . | -60% | 6.3µM* | ?
CCCc1cc(=O)[nH]c(SCC(=O)NC)n1 | 3%[38.3 µM] | 31 | 1 | -2%[46.1 µM] | -6% | 3%
O=C(/C=C/c1ccc(-c2ccccc2)o1)c1ccccc1 | -10% | -8 | 0 | ? | 3.5µM* | 12%
CCC(C)C(=O)Nc1nc(C)c(-c2csc(Nc3ccc(Cl)cc3)n2)s1 (configuration not stated) | 6%[38.3 µM] | 35 | 1 | -21%[46.1 µM] | ? | 22µM*
CC(=O)NCCc1c[nH]c2ccc(O)cc12 | 14% | . | 10 | ? | 11µM*! | -5%
O=C1CCCC2=C1C(c1ccccn1)Nc1ccc(C(=O)c3ccccc3)cc1N2 (configuration not stated) | 12% | ? | . | -13% | -11% | -11%
Cc1cccc(-n2c(SCC(=O)N3CCCC3)nc3n[nH]c(C)c3c2=N)c1 | ? | 6 | ? | ? | ? | ?
N#Cc1c(Oc2ccc3ccccc3c2)sc(C(=O)c2ccccc2)c1N | 14%[38.3 µM] | 7 | 8 | ? | -23% | ?
Cc1occc1C(=O)N/N=C/c1ccccn1 | 2% | . | . | -7% | . | 28µM*
COc1ccc(-c2nc3ccccc3s2)cc1NC(=O)c1cc(OC)c(OC)c(OC)c1 | . | . | 5 | . | . | .
COc1cc(C(=O)CSc2nnc(-c3ccc(O)cc3)n2CC2CCCO2)ccc1NC(C)=O (configuration not stated) | 1%[38.3 µM] | ? | 8 | -2%[46.1 µM] | -4% | ?
COc1cc(C(=O)NCc2ccccc2)cc(Br)c1OC | -9% | ? | . | 12% | 22µM* | 3%
Cc1ccc(S(=O)(=O)NCC2CCC(C(=O)NCc3cccnc3)CC2)cc1 (configuration not stated) | 7% | . | . | 14% | . | 6.3µM*
O=C(CSc1nc2ccccc2s1)N/N=C/c1ccco1 | -5% | 6 | . | 10% | -5% | 20µM*

Compound activity as filed in PubChem.
